Assay results as given in PubChem BioAssay AID1159580 (chemical genetic matrix, 2015).
In all, about 5,500 compounds went through this assay and about 2,000 (36%) were called active. Roughly 18% stayed inconclusive and do not appear here. Rule as the data show it: active = normalized growth mostly below about 0.91 (no sharp cut-off); inconclusive = no clear call, values can overlap the other calls; inactive = mostly above about 0.92. The list shows a part of the results.

Assay: chemical genetic growth profiling, strain panel (AID 1159580);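 also: tested at 20 µM; growth read once vehicle control cultures reached saturation at 30 °C; 1 = growth at the plate median or of vehicle wells; lower values mean less growth of the strain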
Conditions: growth OD

Measured: normalized growth

C[C@]12C=CC(=O)C=C1CCC1C2[C@@H](O)C[C@@]2(C)C1CC[C@]2(O)C(=O)CO (stereo not given in full)
inactive: S. cerevisiae deletion strains, locus YJR075W, strain HOC1, stronger effect = lower value 0.993 | S. cerevisiae deletion strains, locus YKL009W, strain mrt4, stronger effect = lower value 0.976 | S. cerevisiae deletion strains, locus YKL068W, stronger effect = lower value 0.991 | S. cerevisiae deletion strains, locus YKL085W, strain MDH1 (second series), stronger effect = lower value 0.98 | S. cerevisiae deletion strains, locus YKL085W, strain MDH1, stronger effect = lower value 0.98 | S. cerevisiae deletion strains, locus YKL160W, strain elf1, stronger effect = lower value 0.981 | S. cerevisiae deletion strains, locus YKL190W, strain CNB1, stronger effect = lower value 0.996 | S. cerevisiae deletion strains, locus YKR001C, strain vps1, stronger effect = lower value 0.991 | S. cerevisiae deletion strains, locus YKR026C, strain gcn3, stronger effect = lower value 0.997 | S. cerevisiae deletion strains, locus YKR091W, strain srl3, stronger effect = lower value 0.999 | S. cerevisiae deletion strains, locus YLL001W, strain dnm1, stronger effect = lower value 0.978 | S. cerevisiae deletion strains, locus YLL026W, stronger effect = lower value 0.995 | S. cerevisiae deletion strains, locus YLL041C, strain sdh2, stronger effect = lower value 0.989 | S. cerevisiae deletion strains, locus YLR027C, strain aat2, stronger effect = lower value 0.995 | S. cerevisiae deletion strains, locus YLR039C, strain RIC1, stronger effect = lower value 0.974 | S. cerevisiae deletion strains, locus YLR058C, strain SHM2, stronger effect = lower value 0.994 | S. cerevisiae deletion strains, locus YLR102C, strain apc9, stronger effect = lower value 0.98 | S. cerevisiae deletion strains, locus YLR113W, strain HOG1, stronger effect = lower value 1.01 | S. cerevisiae deletion strains, locus YLR221C, strain rsa3, stronger effect = lower value 1.01 | S. cerevisiae deletion strains, locus YLR258W, strain gsy2, stronger effect = lower value 0.991 | S. cerevisiae deletion strains, locus YLR262C, strain YPT6 (second series), stronger effect = lower value 0.992 | S. cerevisiae deletion strains, locus YLR262C, strain YPT6, stronger effect = lower value 0.991 | S. cerevisiae deletion strains, locus YLR268W, strain sec22, stronger effect = lower value 0.948 | S. cerevisiae deletion strains, locus YLR320W, strain mms22, stronger effect = lower value 0.97 | S. cerevisiae deletion strains, locus YLR330W, strain CHS5, stronger effect = lower value 0.99 | S. cerevisiae deletion strains, locus YLR342W, strain FKS1 (second series), stronger effect = lower value 0.979 | S. cerevisiae deletion strains, locus YLR342W, strain FKS1, stronger effect = lower value 0.997 | S. cerevisiae deletion strains, locus YLR357W, strain rsc2, stronger effect = lower value 0.989 | S. cerevisiae deletion strains, locus YLR370C, strain arc18, stronger effect = lower value 0.988 | S. cerevisiae deletion strains, locus YLR371W, strain rom2, stronger effect = lower value 0.964 | S. cerevisiae deletion strains, locus YLR384C, strain iki3, stronger effect = lower value 0.991 | S. cerevisiae deletion strains, locus YLR418C, strain cdc73, stronger effect = lower value 0.98 | S. cerevisiae deletion strains, locus YML016C, strain PPZ1, stronger effect = lower value 0.988 | S. cerevisiae deletion strains, locus YML032C, strain rad52, stronger effect = lower value 0.972 | S. cerevisiae deletion strains, locus YML120C, strain ndi1, stronger effect = lower value 0.984 | S. cerevisiae deletion strains, locus YML124C, strain tub3, stronger effect = lower value 0.989 | S. cerevisiae deletion strains, locus YMR058W, strain fet3, stronger effect = lower value 0.996 | S. cerevisiae deletion strains, locus YMR078C, strain ctf18, stronger effect = lower value 0.974 | S. cerevisiae deletion strains, locus YMR125W, strain sto1, stronger effect = lower value 0.99 | S. cerevisiae deletion strains, locus YMR129W, stronger effect = lower value 0.993 | S. cerevisiae deletion strains, locus YMR205C, strain PFK2, stronger effect = lower value 0.998 | S. cerevisiae deletion strains, locus YMR223W, strain ubp8, stronger effect = lower value 1 | S. cerevisiae deletion strains, locus YMR231W, strain pep5, stronger effect = lower value 0.991 | S. cerevisiae deletion strains, locus YMR307W, strain GAS1, stronger effect = lower value 0.893 | S. cerevisiae deletion strains, locus YNL067W, strain RPL9B, stronger effect = lower value 1 | S. cerevisiae deletion strains, locus YNL071W, strain lat1, stronger effect = lower value 1 | S. cerevisiae deletion strains, locus YNL128W, strain TEP1, stronger effect = lower value 0.983 | S. cerevisiae deletion strains, locus YNL183C, strain NPR1, stronger effect = lower value 0.973 | S. cerevisiae deletion strains, locus YNL209W, strain ssb2, stronger effect = lower value 0.998 | S. cerevisiae deletion strains, locus YNL233W, strain BNI4, stronger effect = lower value 0.996 | S. cerevisiae deletion strains, locus YNL248C, strain rpa49, stronger effect = lower value 0.993 | S. cerevisiae deletion strains, locus YNL250W, strain rad50, stronger effect = lower value 0.967 | S. cerevisiae deletion strains, locus YNL271C, strain bni1, stronger effect = lower value 0.982 | S. cerevisiae deletion strains, locus YNL298W, strain CLA4, stronger effect = lower value 0.98 | S. cerevisiae deletion strains, locus YNL307C, strain MCK1, stronger effect = lower value 0.979 | S. cerevisiae deletion strains, locus YNL322C, strain KRE1 (second series), stronger effect = lower value 1 | S. cerevisiae deletion strains, locus YNL322C, strain KRE1, stronger effect = lower value 0.993 | S. cerevisiae deletion strains, locus YNR049C, strain mso1, stronger effect = lower value 0.995 | S. cerevisiae deletion strains, locus YNR052C, strain pop2, stronger effect = lower value 0.988 | S. cerevisiae deletion strains, locus YOL006C, strain TOP1, stronger effect = lower value 1.04 | S. cerevisiae deletion strains, locus YOL012C, strain htz1 0.96 | S. cerevisiae deletion strains, locus YOL147C, strain pex11, stronger effect = lower value 0.983 | S. cerevisiae deletion strains, locus YOR001W, strain rrp6, stronger effect = lower value 0.975 | S. cerevisiae deletion strains, locus YOR061W, strain CKA2, stronger effect = lower value 0.986 | S. cerevisiae deletion strains, locus YOR069W, strain VPS5, stronger effect = lower value 0.99 | S. cerevisiae deletion strains, locus YOR070C, strain gyp1, stronger effect = lower value 1 | S. cerevisiae deletion strains, locus YOR080W, strain dia2, stronger effect = lower value 0.997 | S. cerevisiae deletion strains, locus YOR083W, strain WHI5, stronger effect = lower value 0.973 | S. cerevisiae deletion strains, locus YOR106W, strain vam3, stronger effect = lower value 0.977 | S. cerevisiae deletion strains, locus YOR136W, strain idh2, stronger effect = lower value 0.987 | S. cerevisiae deletion strains, locus YOR144C, strain elg1, stronger effect = lower value 0.987 | S. cerevisiae deletion strains, locus YOR184W, strain ser1, stronger effect = lower value 0.978 | S. cerevisiae deletion strains, locus YOR231W, strain MKK1, stronger effect = lower value 1.01 | S. cerevisiae deletion strains, locus YOR265W, strain rbl2, stronger effect = lower value 0.996 | S. cerevisiae deletion strains, locus YOR270C, strain vph1, stronger effect = lower value 0.989 | S. cerevisiae deletion strains, locus YOR290C, strain snf2, stronger effect = lower value 0.997 | S. cerevisiae deletion strains, locus YOR316C, strain cot1, stronger effect = lower value 0.983 | S. cerevisiae deletion strains, locus YPL051W, strain arl3, stronger effect = lower value 0.995 | S. cerevisiae deletion strains, locus YPL055C, strain LGE1, stronger effect = lower value 1.01 | S. cerevisiae deletion strains, locus YPL078C, strain atp4, stronger effect = lower value 0.974 | S. cerevisiae deletion strains, locus YPL106C, strain sse1, stronger effect = lower value 1.02 | S. cerevisiae deletion strains, locus YPL240C, strain hsp82, stronger effect = lower value 1 | S. cerevisiae deletion strains, locus YPL241C, strain CIN2, stronger effect = lower value 0.993 | S. cerevisiae deletion strains, locus YPL256C, strain CLN2, stronger effect = lower value 1.02 | S. cerevisiae deletion strains, locus YPR119W, strain clb2, stronger effect = lower value 0.979 | S. cerevisiae deletion strains, locus YPR141C, strain kar3, stronger effect = lower value 0.981 | S. cerevisiae deletion strains, locus YPR163C, strain tif3, stronger effect = lower value 0.98 | S. cerevisiae deletion strains, locus YPR167C, strain met16, stronger effect = lower value 0.982 | S. cerevisiae deletion strains, strain wtn01, stronger effect = lower value 0.983 | S. cerevisiae strains, strain wild type, stronger effect = lower value 0.991
